# Shown is part of a subset that was picked to be rich in the strongest signals.
# How the values were obtained:
# Assay in all cases: glycan array binding signal (z-score within array); higher = stronger binding
# Details in all cases: glycan notation: IUPAC condensed, linker removed
# [1] = biological target: Fuc(a1-2)Gal(b1-3)GlcNAc(b1-3)[Gal(b1-4)[Fuc(a1-3)]GlcNAc(b1-6)]Gal(b1-4)Glc
# Outline: (§1)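 The Consortium for Functional Glycomics database supplied 3228 glycan arrays, of which those lacking an available protein sequence were dropped. The binding signal, a within-array Z-score, was averaged across arrays of the same protein sequence and across linkers. Negative scores can be read as non-binding.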
# [2] = biological target: Fuc(a1-2)Gal(b1-3)[Fuc(a1-4)]GlcNAc(b1-2)Man(a1-3)[Fuc(a1-2)Gal(b1-3)[Fuc(a1-4)]GlcNAc(b1-2)Man(a1-6)]Man(b1-4)GlcNAc(b1-4)GlcNAc
# Outline: as §1
# [3] = biological target: Fuc(a1-2)Gal(b1-4)[Fuc(a1-3)]GlcNAc
# Outline: as §1
# [4] = biological target: Fuc(a1-2)GlcNAc
# Outline: as §1
# [5] = biological target: Fuc(a1-2)[Gal(a1-3)]Gal(b1-3)GalNAc
# Outline: as §1
# [6] = biological target: Fuc(a1-2)[GalNAc(a1-3)]Gal(b1-4)GlcNAc(b1-2)Man(a1-3)[Fuc(a1-2)[GalNAc(a1-3)]Gal(b1-4)GlcNAc(b1-2)Man(a1-6)]Man(b1-4)GlcNAc(b1-4)GlcNAc
# Outline: as §1
# [7] = biological target: Fuc(a1-2)[GalNAc(a1-3)]Gal(b1-4)GlcNAc(b1-3)Gal(b1-4)GlcNAc
# Outline: as §1
# [8] = biological target: Fuc(a1-2)[GalNAc(a1-3)]Gal(b1-4)GlcNAc(b1-3)Gal(b1-4)GlcNAc(b1-3)Gal(b1-4)GlcNAc
# Outline: as §1
# [9] = biological target: Fuc(a1-2)[GalNAc(a1-3)]Gal(b1-4)[Fuc(a1-3)]GlcNAc(b1-3)GalNAc
# Outline: as §1
# [10] = biological target: Fuc(a1-2)[GalNAc(a1-4)]Gal(b1-4)GlcNAc
# Outline: as §1
# [11] = biological target: Fuc(a1-3)[Gal(b1-4)]Glc6S
# Outline: as §1
# [12] = biological target: Fuc(a1-3)[Gal(b1-4)]GlcNAc(b1-2)Man(a1-3)[Fuc(a1-3)[Gal(b1-4)]GlcNAc(b1-2)Man(a1-6)]Man(b1-4)GlcNAc(b1-4)GlcNAc
# Outline: as §1
# [13] = biological target: Fuc(a1-3)[Gal(b1-4)]GlcNAc(b1-3)Gal(b1-4)[Fuc(a1-3)]GlcNAc
# Outline: as §1
# [14] = biological target: Fuc(a1-3)[Gal(b1-4)]GlcNAc(b1-4)Gal(b1-4)[Fuc(a1-3)]GlcNAc(b1-4)Gal(b1-4)[Fuc(a1-3)]GlcNAc
# Outline: as §1
# [15] = biological target: Fuc(a1-3)[Neu5Ac(a2-3)]Gal(b1-4)GlcNAc(b1-3)GalNAc
# Outline: as §1
# [16] = biological target: Gal(a1-3)Gal(b1-3)GlcNAc
# Outline: as §1
# [17] = biological target: Gal(a1-3)Gal(b1-4)GlcNAc(b1-6)GalNAc
# Outline: as §1
# [18] = biological target: Gal(a1-4)Gal(b1-4)GlcNAc
# Outline: as §1
# [19] = biological target: Gal(b1-2)Gal
# Outline: as §1
# [20] = biological target: Gal(b1-3)GalNAc(b1-3)Gal
# Outline: as §1
# [21] = biological target: Gal(b1-3)GalNAc(b1-4)[Neu5Ac(a2-3)]Gal(b1-4)Glc
# Outline: as §1
# [22] = biological target: Gal(b1-3)GlcNAc(b1-2)Man
# Outline: as §1
# [23] = biological target: Gal(b1-3)GlcNAc(b1-3)Gal(b1-4)GlcNAc(b1-3)Gal(b1-4)GlcNAc(b1-2)[Gal(b1-3)GlcNAc(b1-3)Gal(b1-4)GlcNAc(b1-3)Gal(b1-4)GlcNAc(b1-6)]Man(a1-6)[Gal(b1-3)GlcNAc(b1-3)Gal(b1-4)GlcNAc(b1-3)Gal(b1-4)GlcNAc(b1-2)Man(a1-3)]Man(b1-4)GlcNAc(b1-4)[Fuc(a1-6)]GlcNAc
# Outline: as §1
# [24] = biological target: Gal(b1-3)GlcNAc(b1-3)Gal(b1-4)GlcNAc(b1-6)[Gal(b1-3)GlcNAc(b1-3)]Gal(b1-4)Glc
# Outline: as §1
# [25] = biological target: Gal(b1-3)GlcNAc(b1-6)[Gal(b1-3)]GalNAc
# Outline: as §1
# [26] = biological target: Gal(b1-3)[Fuc(a1-4)]GlcNAc(b1-2)Man(a1-3)[Gal(b1-3)[Fuc(a1-4)]GlcNAc(b1-2)Man(a1-6)]Man(b1-4)GlcNAc(b1-4)GlcNAc
# Outline: as §1
# [27] = biological target: Gal(b1-4)GlcNAc(b1-2)Man(a1-3)[GlcNAc(b1-4)][Gal(b1-4)GlcNAc(b1-2)Man(a1-6)]Man(b1-4)GlcNAc(b1-4)GlcNAc
# Outline: as §1
# [28] = biological target: Gal(b1-4)GlcNAc(b1-3)Gal(b1-4)GlcNAc(b1-3)Gal(b1-4)GlcNAc(b1-2)[Gal(b1-4)GlcNAc(b1-3)Gal(b1-4)GlcNAc(b1-3)Gal(b1-4)GlcNAc(b1-6)]Man(a1-6)[Gal(b1-4)GlcNAc(b1-3)Gal(b1-4)GlcNAc(b1-3)Gal(b1-4)GlcNAc(b1-2)Man(a1-3)]Man(b1-4)GlcNAc(b1-4)[Fuc(a1-6)]GlcNAc
# Outline: as §1
# [29] = biological target: Gal(b1-4)GlcNAc(b1-3)Gal(b1-4)GlcNAc(b1-3)Gal(b1-4)GlcNAc(b1-3)Gal(b1-4)GlcNAc(b1-3)Gal(b1-4)GlcNAc(b1-2)Man(a1-3)[Gal(b1-4)GlcNAc(b1-3)Gal(b1-4)GlcNAc(b1-3)Gal(b1-4)GlcNAc(b1-3)Gal(b1-4)GlcNAc(b1-3)Gal(b1-4)GlcNAc(b1-2)Man(a1-6)]Man(b1-4)GlcNAc(b1-4)[Fuc(a1-6)]GlcNAc
# Outline: as §1
# [30] = biological target: Gal(b1-4)GlcNAc(b1-3)Gal(b1-4)GlcNAc(b1-6)[Gal(b1-3)]GalNAc
# Outline: as §1
binder,measurement,setting,value
"HPA (Helix pomatia), Q2F1K8 (protein) MQAFYSGLLLLCVVAFAAAQRVQSGKIDCGNDAGWAKVPSDDPGRDNTRELAKNITFASPYCRPPVVLLSITQLDVEQSQNLRVIARLYSVSPTGFKASCYTWHNTKVYSMSISWISIENY",glycan array binding signal (z-score),[1],-0.454
same,glycan array binding signal (z-score),[2],4.62
same,glycan array binding signal (z-score),[3],-0.109
same,glycan array binding signal (z-score),[4],-0.295
same,glycan array binding signal (z-score),[5],-0.303
same,glycan array binding signal (z-score),[6],3.07
same,glycan array binding signal (z-score),[7],2.66
same,glycan array binding signal (z-score),[8],3.15
same,glycan array binding signal (z-score),[9],0.306
same,glycan array binding signal (z-score),[10],2.81
same,glycan array binding signal (z-score),[11],0.244
same,glycan array binding signal (z-score),[12],-0.126
same,glycan array binding signal (z-score),[13],-0.242
same,glycan array binding signal (z-score),[14],-0.09
same,glycan array binding signal (z-score),[15],4.26
same,glycan array binding signal (z-score),[16],-0.213
same,glycan array binding signal (z-score),[17],-0.173
same,glycan array binding signal (z-score),[18],-0.114
same,glycan array binding signal (z-score),[19],-0.074
same,glycan array binding signal (z-score),[20],-0.375
same,glycan array binding signal (z-score),[21],-0.291
same,glycan array binding signal (z-score),[22],-0.119
same,glycan array binding signal (z-score),[23],0.092
same,glycan array binding signal (z-score),[24],-0.34
same,glycan array binding signal (z-score),[25],-0.205
same,glycan array binding signal (z-score),[26],2.87
same,glycan array binding signal (z-score),[27],-0.311
same,glycan array binding signal (z-score),[28],0.257
same,glycan array binding signal (z-score),[29],0.027
same,glycan array binding signal (z-score),[30],0.365

# Source: the supplement of paper PMC8728848
